According to PMC7862700, “An all-to-all approach to the identification of sequence-specific readers for epigenetic DNA modifications on cytosine”:

Assays:
Assay in all cases: DAPPL (digital affinity profiling via proximity ligation, sequencing); 10 mM Tris-HCl pH 7.5, 50 mM NaCl, 1 mM DTT, 4% glycerol, room temperature, 30 min; GST-TFs on glutathione beads, 16-mer random dsDNA library, 0.1% formaldehyde crosslink after washing; high values mean tight binding
FEV = biological target: T1, FEV (Homo sapiens, UniProt Q99581 1-238); conditions: protein: recombinant; tags: N-terminal GST; dsDNA, one strand shown
T1 sequence: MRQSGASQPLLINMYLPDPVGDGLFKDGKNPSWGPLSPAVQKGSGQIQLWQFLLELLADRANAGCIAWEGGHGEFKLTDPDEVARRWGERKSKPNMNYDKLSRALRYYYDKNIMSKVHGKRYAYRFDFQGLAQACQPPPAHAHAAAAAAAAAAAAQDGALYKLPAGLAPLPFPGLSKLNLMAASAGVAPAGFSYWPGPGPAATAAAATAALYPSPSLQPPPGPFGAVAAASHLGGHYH
Method in brief: (§1)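 Yeast served to express human transcription factors as GST fusions, which were then captured on glutathione beads and labelled with DNA barcodes. Pooled with a tag-only sample, they were incubated with 200 nmole of a 16-mer random double-stranded DNA library for 30 min at room temperature in Tris/NaCl/DTT/glycerol buffer, washed, crosslinked with 0.1% formaldehyde, ligated by proximity, amplified by PCR and sequenced. Dividing each hexamer's read frequency for a factor by its frequency for the tag-only sample gives the binding signal.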

ETV5 = ETV5 (Homo sapiens, UniProt P41161 1-510); conditions: protein: recombinant; tags: N-terminal GST; dsDNA, one strand shown
ETV5, sequence (P41161 whole entry): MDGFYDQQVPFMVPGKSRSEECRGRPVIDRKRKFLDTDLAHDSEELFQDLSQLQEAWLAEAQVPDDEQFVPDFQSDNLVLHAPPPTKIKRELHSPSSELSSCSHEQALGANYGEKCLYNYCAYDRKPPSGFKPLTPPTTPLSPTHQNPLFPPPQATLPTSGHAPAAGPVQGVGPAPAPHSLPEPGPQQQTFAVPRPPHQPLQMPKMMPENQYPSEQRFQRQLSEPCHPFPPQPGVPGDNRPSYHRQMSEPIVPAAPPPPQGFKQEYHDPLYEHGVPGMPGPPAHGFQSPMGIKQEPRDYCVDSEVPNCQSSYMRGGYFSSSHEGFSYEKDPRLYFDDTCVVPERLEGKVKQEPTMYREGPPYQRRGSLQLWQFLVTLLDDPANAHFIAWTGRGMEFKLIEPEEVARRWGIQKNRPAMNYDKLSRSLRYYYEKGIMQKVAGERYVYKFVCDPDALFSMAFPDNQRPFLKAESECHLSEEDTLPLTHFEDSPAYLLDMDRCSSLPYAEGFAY
Method in brief: as §1

HSF1 = HSF1 (Homo sapiens, UniProt Q00613 1-529); conditions: protein: recombinant; tags: N-terminal GST; chain copies: 3; dsDNA, one strand shown
HSF1, sequence (Q00613 whole entry): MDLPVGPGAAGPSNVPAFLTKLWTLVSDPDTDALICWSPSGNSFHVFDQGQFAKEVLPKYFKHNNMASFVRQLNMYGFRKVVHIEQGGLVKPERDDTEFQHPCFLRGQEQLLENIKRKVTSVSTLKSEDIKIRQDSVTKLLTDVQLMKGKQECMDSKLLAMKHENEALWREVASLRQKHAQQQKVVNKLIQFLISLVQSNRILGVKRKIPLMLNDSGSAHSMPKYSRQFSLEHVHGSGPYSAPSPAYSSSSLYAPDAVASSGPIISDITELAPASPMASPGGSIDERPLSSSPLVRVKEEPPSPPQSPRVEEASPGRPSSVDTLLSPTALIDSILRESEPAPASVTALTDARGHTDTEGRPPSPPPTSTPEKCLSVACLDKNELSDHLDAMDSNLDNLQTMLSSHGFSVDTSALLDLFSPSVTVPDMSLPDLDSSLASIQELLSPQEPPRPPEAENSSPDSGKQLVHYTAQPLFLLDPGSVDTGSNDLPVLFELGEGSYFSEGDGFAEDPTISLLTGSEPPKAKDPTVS
Method in brief: as §1

SPIC = biological target: T2, SPIC (Homo sapiens, UniProt Q8N5J4 1-248); conditions: protein: recombinant; tags: N-terminal GST; dsDNA, one strand shown
T2 sequence: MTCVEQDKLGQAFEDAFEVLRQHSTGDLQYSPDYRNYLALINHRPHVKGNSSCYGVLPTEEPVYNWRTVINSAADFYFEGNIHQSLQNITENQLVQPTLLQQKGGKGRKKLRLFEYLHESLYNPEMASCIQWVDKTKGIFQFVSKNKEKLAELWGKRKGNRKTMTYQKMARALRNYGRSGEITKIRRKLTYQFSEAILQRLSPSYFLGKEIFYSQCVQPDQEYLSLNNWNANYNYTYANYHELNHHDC
Method in brief: as §1

ELF4 = ELF4 (Homo sapiens, UniProt Q99607 1-663); conditions: protein: recombinant; tags: N-terminal GST; dsDNA, one strand shown
ELF4, sequence (Q99607 whole entry): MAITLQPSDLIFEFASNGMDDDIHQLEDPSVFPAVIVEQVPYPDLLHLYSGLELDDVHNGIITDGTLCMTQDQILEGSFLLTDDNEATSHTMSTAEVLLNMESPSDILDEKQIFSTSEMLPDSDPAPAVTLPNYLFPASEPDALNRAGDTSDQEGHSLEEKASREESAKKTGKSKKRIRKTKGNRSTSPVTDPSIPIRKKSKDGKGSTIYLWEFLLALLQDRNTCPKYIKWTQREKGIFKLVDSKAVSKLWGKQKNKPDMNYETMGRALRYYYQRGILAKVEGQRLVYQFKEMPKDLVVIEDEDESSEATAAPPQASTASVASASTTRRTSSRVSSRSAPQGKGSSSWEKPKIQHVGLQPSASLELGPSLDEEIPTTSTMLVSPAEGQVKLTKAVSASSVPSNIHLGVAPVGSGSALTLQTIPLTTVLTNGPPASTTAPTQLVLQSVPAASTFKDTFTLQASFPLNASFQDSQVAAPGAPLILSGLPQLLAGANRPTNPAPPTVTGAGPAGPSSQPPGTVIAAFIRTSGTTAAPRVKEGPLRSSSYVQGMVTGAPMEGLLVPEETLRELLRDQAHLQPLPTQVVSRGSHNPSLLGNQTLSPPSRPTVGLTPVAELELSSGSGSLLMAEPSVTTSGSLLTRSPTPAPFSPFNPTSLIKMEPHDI
Method in brief: as §1

ELK4 = biological target: T3, ELK4 (Homo sapiens, UniProt P28324-2 1-405); conditions: protein: recombinant; tags: N-terminal GST; dsDNA, one strand shown
T3 sequence: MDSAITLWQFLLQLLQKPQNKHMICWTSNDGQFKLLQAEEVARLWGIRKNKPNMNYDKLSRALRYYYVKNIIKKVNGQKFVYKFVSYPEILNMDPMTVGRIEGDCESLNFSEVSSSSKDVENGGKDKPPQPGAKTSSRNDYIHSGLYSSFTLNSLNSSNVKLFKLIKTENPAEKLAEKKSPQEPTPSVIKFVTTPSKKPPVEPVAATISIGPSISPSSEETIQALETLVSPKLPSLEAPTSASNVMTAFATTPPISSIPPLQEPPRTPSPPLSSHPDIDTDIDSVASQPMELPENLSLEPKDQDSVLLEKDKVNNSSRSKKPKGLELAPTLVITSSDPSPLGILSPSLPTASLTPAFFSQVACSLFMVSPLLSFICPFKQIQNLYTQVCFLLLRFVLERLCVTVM
Method in brief: as §1

ETV2 = biological target: T4, ETV2 (Homo sapiens, UniProt O00321 1-342); conditions: protein: recombinant; tags: N-terminal GST; dsDNA, one strand shown
T4 sequence: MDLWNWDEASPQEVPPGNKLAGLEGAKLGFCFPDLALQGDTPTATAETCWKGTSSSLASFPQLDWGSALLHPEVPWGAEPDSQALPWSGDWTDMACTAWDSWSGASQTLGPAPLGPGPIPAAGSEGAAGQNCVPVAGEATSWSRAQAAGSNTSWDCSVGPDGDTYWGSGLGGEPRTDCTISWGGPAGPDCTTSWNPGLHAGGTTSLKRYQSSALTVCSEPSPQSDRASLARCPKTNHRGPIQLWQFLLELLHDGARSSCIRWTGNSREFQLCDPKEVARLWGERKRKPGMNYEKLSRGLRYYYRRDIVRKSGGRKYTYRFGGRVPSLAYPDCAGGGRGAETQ
Method in brief: as §1

ELF3 = biological target: T5, ELF3 (Homo sapiens, UniProt P78545 1-371); conditions: protein: recombinant; tags: N-terminal GST; dsDNA, one strand shown
T5 sequence: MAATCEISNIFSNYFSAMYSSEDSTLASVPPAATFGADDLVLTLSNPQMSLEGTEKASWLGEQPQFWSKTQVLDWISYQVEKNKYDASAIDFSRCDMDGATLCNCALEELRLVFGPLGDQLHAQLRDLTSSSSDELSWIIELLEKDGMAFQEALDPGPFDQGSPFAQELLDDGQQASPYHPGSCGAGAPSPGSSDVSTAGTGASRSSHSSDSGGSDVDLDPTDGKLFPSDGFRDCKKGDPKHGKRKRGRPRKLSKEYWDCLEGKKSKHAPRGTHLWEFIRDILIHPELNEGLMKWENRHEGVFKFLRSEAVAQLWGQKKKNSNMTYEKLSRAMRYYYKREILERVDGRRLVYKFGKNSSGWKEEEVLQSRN
Method in brief: as §1

CRX = CRX (Homo sapiens, UniProt O43186 1-299); conditions: protein: recombinant; tags: N-terminal GST; dsDNA, one strand shown
CRX, sequence (O43186 whole entry): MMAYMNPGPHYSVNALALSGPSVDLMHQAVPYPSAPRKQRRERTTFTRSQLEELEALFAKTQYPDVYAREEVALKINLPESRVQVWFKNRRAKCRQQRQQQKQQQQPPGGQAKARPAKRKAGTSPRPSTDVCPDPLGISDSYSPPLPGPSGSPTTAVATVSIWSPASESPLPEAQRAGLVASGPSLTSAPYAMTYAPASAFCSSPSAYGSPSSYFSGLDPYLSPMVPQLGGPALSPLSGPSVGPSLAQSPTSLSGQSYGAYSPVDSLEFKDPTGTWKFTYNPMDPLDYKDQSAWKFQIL
Method in brief: as §1

ETV1 = ETV1 (Homo sapiens, UniProt P50549 1-477); conditions: protein: recombinant; tags: N-terminal GST; dsDNA, one strand shown
ETV1, sequence (P50549 whole entry): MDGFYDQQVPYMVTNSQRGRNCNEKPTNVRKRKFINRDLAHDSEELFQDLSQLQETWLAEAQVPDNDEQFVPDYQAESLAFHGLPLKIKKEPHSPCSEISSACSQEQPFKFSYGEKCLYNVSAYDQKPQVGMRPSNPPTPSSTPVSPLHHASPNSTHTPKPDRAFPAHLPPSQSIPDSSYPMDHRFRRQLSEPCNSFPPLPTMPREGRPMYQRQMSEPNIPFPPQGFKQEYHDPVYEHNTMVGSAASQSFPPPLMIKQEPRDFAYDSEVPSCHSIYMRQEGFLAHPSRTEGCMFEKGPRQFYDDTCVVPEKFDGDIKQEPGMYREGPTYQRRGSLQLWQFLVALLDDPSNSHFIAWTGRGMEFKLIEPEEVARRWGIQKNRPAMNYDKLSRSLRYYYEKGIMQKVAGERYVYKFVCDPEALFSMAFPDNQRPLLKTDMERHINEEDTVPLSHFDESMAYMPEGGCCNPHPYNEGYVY
Method in brief: as §1

Row | Sequence | binding signal (FEV) | binding signal (ETV5) | binding signal (HSF1) | binding signal (SPIC) | binding signal (ELF4) | binding signal (ELK4) | binding signal (ETV2) | binding signal (ELF3) | binding signal (CRX) | binding signal (ETV1)
1 | GATGGC | 1.33 fold enrichment (6-mer frequency, TF over GST control) | 1.26 fold enrichment (6-mer frequency, TF over GST control) | 1.1 fold enrichment (6-mer frequency, TF over GST control) | 1.45 fold enrichment (6-mer frequency, TF over GST control) | 1.4 fold enrichment (6-mer frequency, TF over GST control) | 1.3 fold enrichment (6-mer frequency, TF over GST control) | 1.21 fold enrichment (6-mer frequency, TF over GST control) | 1.47 fold enrichment (6-mer frequency, TF over GST control) | 1.11 fold enrichment (6-mer frequency, TF over GST control) | 1.31 fold enrichment (6-mer frequency, TF over GST control)
2 | ATAACC | 1.22 fold enrichment (6-mer frequency, TF over GST control) | 1.21 fold enrichment (6-mer frequency, TF over GST control) | 1.09 fold enrichment (6-mer frequency, TF over GST control) | 1.05 fold enrichment (6-mer frequency, TF over GST control) | 1.23 fold enrichment (6-mer frequency, TF over GST control) | 1.18 fold enrichment (6-mer frequency, TF over GST control) | 1.05 fold enrichment (6-mer frequency, TF over GST control) | 1.21 fold enrichment (6-mer frequency, TF over GST control) | 1.27 fold enrichment (6-mer frequency, TF over GST control) | 1.1 fold enrichment (6-mer frequency, TF over GST control)
3 | TCTGGC | 1.16 fold enrichment (6-mer frequency, TF over GST control) | 1.11 fold enrichment (6-mer frequency, TF over GST control) | 1.89 fold enrichment (6-mer frequency, TF over GST control) | 1.38 fold enrichment (6-mer frequency, TF over GST control) | 1.4 fold enrichment (6-mer frequency, TF over GST control) | 1.44 fold enrichment (6-mer frequency, TF over GST control) | 1.28 fold enrichment (6-mer frequency, TF over GST control) | 1.03 fold enrichment (6-mer frequency, TF over GST control) | 1.31 fold enrichment (6-mer frequency, TF over GST control) | 1.24 fold enrichment (6-mer frequency, TF over GST control)
4 | GCTTTG | 1.08 fold enrichment (6-mer frequency, TF over GST control) | 1.11 fold enrichment (6-mer frequency, TF over GST control) | 1.23 fold enrichment (6-mer frequency, TF over GST control) | 1.22 fold enrichment (6-mer frequency, TF over GST control) | 1.17 fold enrichment (6-mer frequency, TF over GST control) | 1.22 fold enrichment (6-mer frequency, TF over GST control) | 1.22 fold enrichment (6-mer frequency, TF over GST control) | 1.16 fold enrichment (6-mer frequency, TF over GST control) | 1.49 fold enrichment (6-mer frequency, TF over GST control) | 1.16 fold enrichment (6-mer frequency, TF over GST control)
5 | GGCTCT | 1.35 fold enrichment (6-mer frequency, TF over GST control) | 1.19 fold enrichment (6-mer frequency, TF over GST control) | 1.32 fold enrichment (6-mer frequency, TF over GST control) | 1.34 fold enrichment (6-mer frequency, TF over GST control) | 1.37 fold enrichment (6-mer frequency, TF over GST control) | 1.22 fold enrichment (6-mer frequency, TF over GST control) | 1.4 fold enrichment (6-mer frequency, TF over GST control) | 1.44 fold enrichment (6-mer frequency, TF over GST control) | 1.27 fold enrichment (6-mer frequency, TF over GST control) | 1.42 fold enrichment (6-mer frequency, TF over GST control)
6 | TAAAGT | 1.1 fold enrichment (6-mer frequency, TF over GST control) | 1.13 fold enrichment (6-mer frequency, TF over GST control) | 1.37 fold enrichment (6-mer frequency, TF over GST control) | 1.13 fold enrichment (6-mer frequency, TF over GST control) | 1.13 fold enrichment (6-mer frequency, TF over GST control) | 1.27 fold enrichment (6-mer frequency, TF over GST control) | 1.11 fold enrichment (6-mer frequency, TF over GST control) | 1.13 fold enrichment (6-mer frequency, TF over GST control) | 1.75 fold enrichment (6-mer frequency, TF over GST control) | 1.21 fold enrichment (6-mer frequency, TF over GST control)
7 | GTATTA | 1.09 fold enrichment (6-mer frequency, TF over GST control) | 1.14 fold enrichment (6-mer frequency, TF over GST control) | 1.62 fold enrichment (6-mer frequency, TF over GST control) | 1.04 fold enrichment (6-mer frequency, TF over GST control) | 1.08 fold enrichment (6-mer frequency, TF over GST control) | 1.14 fold enrichment (6-mer frequency, TF over GST control) | 1.2 fold enrichment (6-mer frequency, TF over GST control) | 1.09 fold enrichment (6-mer frequency, TF over GST control) | 2.49 fold enrichment (6-mer frequency, TF over GST control) | 1.13 fold enrichment (6-mer frequency, TF over GST control)
